Results: publication PMC12136788
In all, about 5,800 sequences were measured (“enrichment r”: median about 0.68, highest 2% from about 11 on). A selection follows.

T1: UNK ZnF1-6 (called full-length) (human, UniProt Q9C0B0 30-357)
T1 sequence: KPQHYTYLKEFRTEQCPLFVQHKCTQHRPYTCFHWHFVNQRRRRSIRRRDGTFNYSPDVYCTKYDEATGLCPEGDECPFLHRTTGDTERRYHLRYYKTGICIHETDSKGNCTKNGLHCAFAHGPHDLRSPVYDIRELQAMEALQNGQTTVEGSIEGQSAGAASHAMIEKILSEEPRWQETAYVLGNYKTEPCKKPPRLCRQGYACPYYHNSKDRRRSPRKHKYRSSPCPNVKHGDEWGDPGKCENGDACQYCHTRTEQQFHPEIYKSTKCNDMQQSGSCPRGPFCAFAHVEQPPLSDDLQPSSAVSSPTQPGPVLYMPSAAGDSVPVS

B1: chr3:11298707:11298833:+|CDS|ENSG00000197548|unk|total|mutant (ssRNA)
RNA: GGGAGUUCUACAGUCCGACGAUCAUAAUGGCGGCAGCUACGGGGGAUCCUGGACUCUCUAAACUGCAGUUUGCCCCUUUCCGCCGUGCCUUGGAUGUUGGGUUUUGGCAUGAGUUGACCCAGAAGAAGCUGAACGAGUAUCGGCAACAGAGGAUUGAGCAUCA
B2: chrX:15345595:15346132:-|three_prime_utr|ENSG00000165197|control|control|control (ssRNA)
RNA: GGGAGUUCUACAGUCCGACGAUCCAGACCAACCUUCCAUUCACACCAGCUAAGGAGUCCCUGGUUCAUUGAUGGAUGUCUUCUAGCUGCAGAUGCCUCUGCGCACCAAGGAAUGGAGAGGAGGGGACCCAUGUAAUCCUUUUGCAACAGAGGAUUGAGCAUCA
B3: chrX:65741840:65741941:+|3pUTR|ENSG00000147065|msi1|FALSE|unique (ssRNA)
RNA: GGGAGUUCUACAGUCCGACGAUCAAAUUGUUUUUGGAGGGGUUUAUGCUCAAUCCAUGUUCUAUUUCAGUGCCAAUAAAAUUUAGGAAGACUUCACAGUGACUCAAUCGUUCUUUGUGGUAUGAGUGGGUAGCUGUAAGAUAUCAACAGAGGAUUGAGCAUCA
B4: chr10:72011937:72012038:+|3pUTR|ENSG00000122863|msi1|total|mutant (ssRNA)
RNA: GGGAGUUCUACAGUCCGACGAUCCAUACACCGCAGGUGGUCACCGAGUUAUUUUCCAAAAGCUGAGGAACAUAAAGCAAAUUCCGGCUUUUGUCCUUCUGCAAUACAUGCACUUGAAAAUAAACAGAAAAGAGAUGUUUAAUACAACAGAGGAUUGAGCAUCA
B5: chr17:50110931:50111032:+|3pUTR|ENSG00000005882|unk|total|mutant (ssRNA)
RNA: GGGAGUUCUACAGUCCGACGAUCUGUGCCCAGACAUGUGUGCUCAGGGUGGCUUUCUCCCCCGGACCUUCUGUGUAUACCGUCCGUUUUAUAACCCUGAAUGCCCCCACCCUUCCCCUAAGCACACAGGGGUUAAAGCUGUGUCAACAGAGGAUUGAGCAUCA
B6: chr6:132588675:132589686:-|CDS|ENSG00000135569|control|control|control (ssRNA)
RNA: GGGAGUUCUACAGUCCGACGAUCUGCCAAGACCCUGGGCAUUGCUGUGGGCAUAUACCUCUUGUGCUGGCUGCCCUUCACCAUAGACACGAUGGUCGACAGCCUCCUUCACUUUAUCACACCCCCACUGGUCUUUGACAUCUUCAACAGAGGAUUGAGCAUCA
B7: chr2:1632407:1632508:-|3pUTR|ENSG00000130508|msi1|total|mutant (ssRNA)
RNA: GGGAGUUCUACAGUCCGACGAUCUUGGUAAGUGAUUGAUAAAAAUUGGUUGGUGUUUCAUGACAUGUGGACUUCUUUUGAAACCGCAAGUCAAAUGCCGUGACCAAAUUGUGGAAGAGAUUUCUGUCAAACCGGAAAUGUGUACAACAGAGGAUUGAGCAUCA
B8: ENSG00000198589:be:win_3901|CDS|ENSG00000198589|bound_else_gene|NA|bound_elsewhere_windowed (ssRNA)
RNA: GGGAGUUCUACAGUCCGACGAUCUCUACUGUGUUUCGUAUUCCUGAGUUCAACUGGUCUCAGAUGCAUCAACGUUUGCUCACUGAUCUAUUAUUUUCAAUAGAAACAGAUAUACAGAUGUGGAGAAGCCAUUCAACAAAGACACAACAGAGGAUUGAGCAUCA
B9: chr6:21593967:21594078:+|5pUTR|ENSG00000124766|unk|FALSE|bound_elsewhere (ssRNA)
RNA: GGGAGUUCUACAGUCCGACGAUCUUAGUGCCGAUUCCGCCCACAGAGAGUCCUGGAGCCACAGUCUUUUUUGCUUUGCAUUGUAGGAGAGGGACUAAGUGCUAGAGACUAUGUCGCUUUCCUGAGCUACCGAGAGCGCUCGUGCAACAGAGGAUUGAGCAUCA
B10: chr9:88477803:88477904:+|3pUTR|ENSG00000106723|msi1|FALSE|bound_elsewhere (ssRNA)
RNA: GGGAGUUCUACAGUCCGACGAUCGACAAUACAAGACAUGAAUCUAUGUAUAAAAUUUAUCGGCCUUUCUCAUUUACCUGCUCUAGUAUUAUUGUAUUGUGUGUGCGUGCGUGUGUGAUGUCAGGCUGCCACGUAAAACUUCAGCAACAGAGGAUUGAGCAUCA
B11: chr17:68278117:68278284:-|CDS|ENSG00000108932|unk|FALSE|unique (ssRNA)
RNA: GGGAGUUCUACAGUCCGACGAUCGCUUUGUUCCAAAGCCAAUGUGUAUACUGAAGUGCCUGAUGGAGGAUGGGGCUGGGCGGUAGCUGUUUCAUUUUUCUUCGUUGAAGUCUUCACCUACGGCAUCAUCAAGACAUUUGGUGUCAACAGAGGAUUGAGCAUCA
B12: ENSG00000112146:stop:overlap|stop_codon|ENSG00000112146|stop_codon|NA|stop_codon (ssRNA)
RNA: GGGAGUUCUACAGUCCGACGAUCACACCCCCUUGUUCUUCGCCAGAGUAAGGAGCUACACAGCUUUCUCAGAAAGGCCUCUGUAGAGCCUCAAGUCCAGUCCUCUAUCACUUUUGCAUGAAUUAAAGUAUAUAGCGCAAAAGACAACAGAGGAUUGAGCAUCA
B13: ENSG00000070961:be:win_5851|3pUTR|ENSG00000070961|bound_else_gene|NA|bound_elsewhere_windowed (ssRNA)
RNA: GGGAGUUCUACAGUCCGACGAUCAUGAAUGUAAUUACCAAAAGAUUUAGAAGUGCAUGUGCUUUGGAGGAUUUGUAUUGAGCUUUUACAGUAUUCAUUUUUCAACUCAAGGCAAUGGCUUUCUACACCAACUCUAAUCCAUAACAACAGAGGAUUGAGCAUCA
B14: ENSG00000070961:be:win_3451|CDS|ENSG00000070961|bound_else_gene|NA|bound_elsewhere_windowed (ssRNA)
RNA: GGGAGUUCUACAGUCCGACGAUCAGGAUAGAAGAUUCAGAGCCUCAUAUCCCCCUUAUUGAUGACACUGAUGCCGAAGAUGAUGCUCCUACAAAACGUAACUCCAGUCCUCCACCCUCUCCCAACAAAAAUAACAAUGCUGUUCAACAGAGGAUUGAGCAUCA

target: T1, UNK ZnF1-6 (called full-length); assay: nsRBNS (natural sequence RNA bind-n-seq); RBNS binding buffer (assumed for nsRBNS): 25 mM Tris pH 7.5, 150 mM KCl, 3 mM MgCl2, 0.01% Triton X-100, 500 ug/ml BSA, 20 U/ml SUPERase-In, 4 C; UNK is unkempt and MSI1 is Musashi-1; names of the RNAs are library labels; protein concentration not given here; high values mean tight binding

Q: How did the binding signal turn out when B1 was run?
A: 0.839 enrichment R

Q: For B2, which binding signal is on record?
A: 0.639 enrichment R

Q: With B3 as the binder, how does the binding signal read?
A: 0.698 enrichment R

Q: Which binding signal does the source give for B4 here?
A: 0.34 enrichment R

Q: For B5, which binding signal is on record?
A: 1.06 enrichment R

Q: How did the binding signal turn out when B6 was run?
A: 0.967 enrichment R

Q: How did the binding signal turn out when B7 was run?
A: 0.207 enrichment R

Q: B8 was tested. Which binding signal did it give?
A: 0.382 enrichment R

Q: Which binding signal does the source give for B9 here?
A: 0.815 enrichment R

Q: With B10 as the binder, how does the binding signal read?
A: 1.09 enrichment R

Q: Which binding signal does the source give for B11 here?
A: 0.822 enrichment R

Q: B12 was tested. Which binding signal did it give?
A: 0.367 enrichment R

Q: B13 was tested. Which binding signal did it give?
A: 0.908 enrichment R

Q: Which binding signal does the source give for B14 here?
A: 0.813 enrichment R
